# Legend:
# Assay in all cases: DAPPL (digital affinity profiling via proximity ligation, sequencing); 10 mM Tris-HCl pH 7.5, 50 mM NaCl, 1 mM DTT, 4% glycerol, room temperature, 30 min; GST-TFs on glutathione beads, 16-mer random dsDNA library, 0.1% formaldehyde crosslink after washing; high values mean tight binding
# FLI1 = biological target: T1, FLI1 (Homo sapiens, UniProt Q01543 1-452); conditions: protein: recombinant; tags: N-terminal GST; dsDNA, one strand shown
# T1 sequence: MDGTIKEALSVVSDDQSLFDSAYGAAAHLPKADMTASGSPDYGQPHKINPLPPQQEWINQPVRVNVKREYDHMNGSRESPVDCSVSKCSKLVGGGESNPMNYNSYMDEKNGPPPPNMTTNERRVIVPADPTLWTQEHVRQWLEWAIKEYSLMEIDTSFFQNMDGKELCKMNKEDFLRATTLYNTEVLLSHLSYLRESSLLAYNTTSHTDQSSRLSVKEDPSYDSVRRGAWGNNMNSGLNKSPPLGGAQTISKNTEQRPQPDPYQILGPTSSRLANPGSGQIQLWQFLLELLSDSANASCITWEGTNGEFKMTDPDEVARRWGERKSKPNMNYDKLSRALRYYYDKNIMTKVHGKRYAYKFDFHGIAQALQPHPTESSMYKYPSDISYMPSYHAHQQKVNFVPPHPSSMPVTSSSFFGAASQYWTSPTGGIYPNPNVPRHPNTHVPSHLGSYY
# How it was run: (§1)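 GST fusions of human transcription factors were expressed in yeast and captured with glutathione beads. Once given DNA barcodes and pooled alongside a tag-only sample, they were incubated for 30 min at room temperature with 200 nmole of a random double-stranded 16-mer DNA library in Tris/NaCl/DTT/glycerol buffer, then washed, crosslinked (0.1% formaldehyde), proximity-ligated, PCR-amplified and sequenced on an Illumina NextSeq500. The binding signal of each hexamer is its read frequency for a factor divided by its frequency for the tag-only sample.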
# ELK1 = biological target: T2, ELK1 (Homo sapiens, UniProt P19419 1-428); conditions: protein: recombinant; tags: N-terminal GST; dsDNA, one strand shown
# T2 sequence: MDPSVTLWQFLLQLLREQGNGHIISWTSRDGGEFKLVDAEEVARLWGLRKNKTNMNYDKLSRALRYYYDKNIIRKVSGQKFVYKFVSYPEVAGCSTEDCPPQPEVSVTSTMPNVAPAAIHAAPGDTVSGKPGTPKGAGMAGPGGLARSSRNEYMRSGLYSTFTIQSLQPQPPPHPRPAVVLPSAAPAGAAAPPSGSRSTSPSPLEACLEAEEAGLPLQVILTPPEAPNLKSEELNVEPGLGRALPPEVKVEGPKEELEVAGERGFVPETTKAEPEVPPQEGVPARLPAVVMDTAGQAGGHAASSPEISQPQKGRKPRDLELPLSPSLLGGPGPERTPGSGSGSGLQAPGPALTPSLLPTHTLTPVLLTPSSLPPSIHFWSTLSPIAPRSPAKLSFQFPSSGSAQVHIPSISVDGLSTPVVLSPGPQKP
# How it was run: as §1
# GABPA = biological target: T3, GABPA (Homo sapiens, UniProt Q06546 1-454); conditions: protein: recombinant; tags: N-terminal GST; dsDNA, one strand shown
# T3 sequence: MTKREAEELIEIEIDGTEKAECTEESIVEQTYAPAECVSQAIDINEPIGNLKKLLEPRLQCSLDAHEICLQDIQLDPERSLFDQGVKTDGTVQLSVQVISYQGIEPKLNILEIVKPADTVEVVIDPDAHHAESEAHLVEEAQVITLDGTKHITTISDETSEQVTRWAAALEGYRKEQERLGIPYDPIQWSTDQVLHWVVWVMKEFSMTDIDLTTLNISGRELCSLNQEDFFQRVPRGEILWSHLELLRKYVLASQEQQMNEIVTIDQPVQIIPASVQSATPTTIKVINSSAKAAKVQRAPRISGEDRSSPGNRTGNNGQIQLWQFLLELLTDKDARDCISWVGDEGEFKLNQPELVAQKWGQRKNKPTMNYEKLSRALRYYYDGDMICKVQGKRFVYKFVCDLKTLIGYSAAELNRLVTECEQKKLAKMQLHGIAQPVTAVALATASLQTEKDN
# How it was run: as §1
# ERG = biological target: T4, ERG (Homo sapiens, UniProt P11308 1-479); conditions: protein: recombinant; tags: N-terminal GST; dsDNA, one strand shown
# T4 sequence: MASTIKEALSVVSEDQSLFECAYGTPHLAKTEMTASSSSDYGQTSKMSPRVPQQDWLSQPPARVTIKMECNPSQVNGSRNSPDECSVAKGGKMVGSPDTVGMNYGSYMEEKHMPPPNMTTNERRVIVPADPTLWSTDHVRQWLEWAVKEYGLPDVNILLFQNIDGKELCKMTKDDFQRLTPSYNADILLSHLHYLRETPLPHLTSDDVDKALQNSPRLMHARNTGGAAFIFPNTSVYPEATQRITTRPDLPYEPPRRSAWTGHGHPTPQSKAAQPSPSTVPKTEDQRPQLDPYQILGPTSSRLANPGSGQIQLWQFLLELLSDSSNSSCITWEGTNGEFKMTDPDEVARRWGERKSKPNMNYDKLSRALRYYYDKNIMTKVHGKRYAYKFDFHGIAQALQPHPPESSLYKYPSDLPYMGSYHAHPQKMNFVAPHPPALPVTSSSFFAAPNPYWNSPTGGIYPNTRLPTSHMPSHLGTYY
# How it was run: as §1
# ELF1 = ELF1 (Homo sapiens, UniProt P32519 1-619); conditions: protein: recombinant; tags: N-terminal GST; dsDNA, one strand shown
# Chain of ELF1 (P32519 whole entry): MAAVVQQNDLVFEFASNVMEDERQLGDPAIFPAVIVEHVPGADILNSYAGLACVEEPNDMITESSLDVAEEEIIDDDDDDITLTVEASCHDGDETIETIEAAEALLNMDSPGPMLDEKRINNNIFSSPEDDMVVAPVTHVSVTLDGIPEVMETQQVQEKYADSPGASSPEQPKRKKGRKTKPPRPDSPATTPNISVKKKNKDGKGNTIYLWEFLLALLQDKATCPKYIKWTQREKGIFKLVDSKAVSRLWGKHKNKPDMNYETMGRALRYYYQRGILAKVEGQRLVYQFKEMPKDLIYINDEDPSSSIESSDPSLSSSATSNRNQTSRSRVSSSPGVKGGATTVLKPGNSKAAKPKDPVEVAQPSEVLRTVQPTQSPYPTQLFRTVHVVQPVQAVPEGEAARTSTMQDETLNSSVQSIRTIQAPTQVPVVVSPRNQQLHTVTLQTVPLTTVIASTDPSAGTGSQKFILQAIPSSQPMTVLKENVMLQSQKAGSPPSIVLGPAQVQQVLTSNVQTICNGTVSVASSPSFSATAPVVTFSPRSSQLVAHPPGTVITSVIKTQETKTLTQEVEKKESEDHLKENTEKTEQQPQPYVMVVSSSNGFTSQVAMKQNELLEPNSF
# How it was run: as §1
# EHF = biological target: T5, EHF (Homo sapiens, UniProt Q9NZC4 1-300); conditions: protein: recombinant; tags: N-terminal GST; dsDNA, one strand shown
# T5 sequence: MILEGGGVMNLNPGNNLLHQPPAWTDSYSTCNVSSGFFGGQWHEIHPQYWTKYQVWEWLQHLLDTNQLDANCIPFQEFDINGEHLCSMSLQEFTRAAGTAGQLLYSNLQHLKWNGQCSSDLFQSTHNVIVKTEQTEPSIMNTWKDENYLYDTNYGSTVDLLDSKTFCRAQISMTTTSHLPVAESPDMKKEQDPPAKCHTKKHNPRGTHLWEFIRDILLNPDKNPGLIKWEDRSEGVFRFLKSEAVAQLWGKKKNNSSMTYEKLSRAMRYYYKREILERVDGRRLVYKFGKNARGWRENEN
# How it was run: as §1
# SPI1 = SPI1 (Homo sapiens, UniProt P17947 1-270); conditions: protein: recombinant; tags: N-terminal GST; dsDNA, one strand shown
# How it was run: as §1
# SPIB = SPIB (Homo sapiens, UniProt Q01892 1-262); conditions: protein: recombinant; tags: N-terminal GST; dsDNA, one strand shown
# Chain of SPIB (Q01892 whole entry): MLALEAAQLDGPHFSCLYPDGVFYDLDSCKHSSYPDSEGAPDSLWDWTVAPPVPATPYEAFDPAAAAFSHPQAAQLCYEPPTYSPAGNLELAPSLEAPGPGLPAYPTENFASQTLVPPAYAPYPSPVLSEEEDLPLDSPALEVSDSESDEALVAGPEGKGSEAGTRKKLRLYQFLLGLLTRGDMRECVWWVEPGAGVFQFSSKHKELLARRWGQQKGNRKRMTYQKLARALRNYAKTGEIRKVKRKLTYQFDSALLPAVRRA
# How it was run: as §1
# ELK3 = biological target: T6, ELK3 (Homo sapiens, UniProt P41970 1-407); conditions: protein: recombinant; tags: N-terminal GST; dsDNA, one strand shown
# T6 sequence: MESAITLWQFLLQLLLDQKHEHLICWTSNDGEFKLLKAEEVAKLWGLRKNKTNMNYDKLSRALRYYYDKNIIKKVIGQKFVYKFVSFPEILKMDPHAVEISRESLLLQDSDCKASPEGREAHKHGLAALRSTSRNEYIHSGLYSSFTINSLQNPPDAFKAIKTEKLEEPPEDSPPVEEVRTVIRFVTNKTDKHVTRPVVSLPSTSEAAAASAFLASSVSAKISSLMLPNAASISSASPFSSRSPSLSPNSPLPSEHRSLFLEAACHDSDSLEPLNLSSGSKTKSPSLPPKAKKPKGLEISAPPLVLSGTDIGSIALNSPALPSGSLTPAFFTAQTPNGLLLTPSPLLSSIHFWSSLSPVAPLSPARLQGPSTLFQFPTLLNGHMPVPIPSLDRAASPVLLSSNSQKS
# How it was run: as §1
# FEV = biological target: T7, FEV (Homo sapiens, UniProt Q99581 1-238); conditions: protein: recombinant; tags: N-terminal GST; dsDNA, one strand shown
# T7 sequence: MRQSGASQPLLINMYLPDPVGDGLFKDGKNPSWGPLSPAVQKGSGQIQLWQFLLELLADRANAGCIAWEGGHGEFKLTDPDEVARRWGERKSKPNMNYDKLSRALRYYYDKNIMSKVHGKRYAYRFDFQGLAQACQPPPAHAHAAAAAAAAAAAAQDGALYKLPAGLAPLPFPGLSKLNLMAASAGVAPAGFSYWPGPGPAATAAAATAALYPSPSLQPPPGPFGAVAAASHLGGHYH
# How it was run: as §1
# ETV5 = ETV5 (Homo sapiens, UniProt P41161 1-510); conditions: protein: recombinant; tags: N-terminal GST; dsDNA, one strand shown
# Chain of ETV5 (P41161 whole entry): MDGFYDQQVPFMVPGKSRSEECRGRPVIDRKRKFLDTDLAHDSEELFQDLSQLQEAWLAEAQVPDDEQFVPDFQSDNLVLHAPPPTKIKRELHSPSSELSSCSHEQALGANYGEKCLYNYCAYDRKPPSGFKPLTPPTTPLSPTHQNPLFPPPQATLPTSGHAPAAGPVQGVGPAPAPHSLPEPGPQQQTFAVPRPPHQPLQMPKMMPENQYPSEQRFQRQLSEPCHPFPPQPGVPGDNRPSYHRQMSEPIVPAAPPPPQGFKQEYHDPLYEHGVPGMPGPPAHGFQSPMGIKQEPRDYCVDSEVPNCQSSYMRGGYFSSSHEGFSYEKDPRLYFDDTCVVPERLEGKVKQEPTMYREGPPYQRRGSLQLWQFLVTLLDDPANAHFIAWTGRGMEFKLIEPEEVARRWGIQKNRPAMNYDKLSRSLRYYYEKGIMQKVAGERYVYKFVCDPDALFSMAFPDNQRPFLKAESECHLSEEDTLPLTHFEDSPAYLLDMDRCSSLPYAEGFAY
# How it was run: as §1
# HSF1 = HSF1 (Homo sapiens, UniProt Q00613 1-529); conditions: protein: recombinant; tags: N-terminal GST; chain copies: 3; dsDNA, one strand shown
# Chain of HSF1 (Q00613 whole entry): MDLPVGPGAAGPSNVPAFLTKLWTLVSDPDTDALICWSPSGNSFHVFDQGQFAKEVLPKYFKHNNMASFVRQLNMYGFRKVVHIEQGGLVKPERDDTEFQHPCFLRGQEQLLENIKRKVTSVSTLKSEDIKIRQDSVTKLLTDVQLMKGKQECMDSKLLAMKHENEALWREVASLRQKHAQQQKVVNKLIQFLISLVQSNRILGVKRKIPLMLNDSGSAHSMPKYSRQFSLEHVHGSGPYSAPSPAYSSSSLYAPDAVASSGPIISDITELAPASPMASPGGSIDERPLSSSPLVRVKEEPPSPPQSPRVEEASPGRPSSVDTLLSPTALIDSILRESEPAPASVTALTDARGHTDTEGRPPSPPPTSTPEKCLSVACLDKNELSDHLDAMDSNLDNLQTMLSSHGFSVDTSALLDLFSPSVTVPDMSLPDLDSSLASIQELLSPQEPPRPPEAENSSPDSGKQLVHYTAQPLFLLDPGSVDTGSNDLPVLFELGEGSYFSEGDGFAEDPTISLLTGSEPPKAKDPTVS
# How it was run: as §1
# SPIC = biological target: T8, SPIC (Homo sapiens, UniProt Q8N5J4 1-248); conditions: protein: recombinant; tags: N-terminal GST; dsDNA, one strand shown
# T8 sequence: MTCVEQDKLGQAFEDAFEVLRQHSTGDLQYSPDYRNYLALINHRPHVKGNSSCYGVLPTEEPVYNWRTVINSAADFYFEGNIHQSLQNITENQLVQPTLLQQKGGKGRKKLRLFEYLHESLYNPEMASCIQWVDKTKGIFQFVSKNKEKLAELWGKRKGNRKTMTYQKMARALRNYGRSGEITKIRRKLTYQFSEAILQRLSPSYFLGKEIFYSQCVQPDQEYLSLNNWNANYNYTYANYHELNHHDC
# How it was run: as §1
# ELF4 = ELF4 (Homo sapiens, UniProt Q99607 1-663); conditions: protein: recombinant; tags: N-terminal GST; dsDNA, one strand shown
# Chain of ELF4 (Q99607 whole entry): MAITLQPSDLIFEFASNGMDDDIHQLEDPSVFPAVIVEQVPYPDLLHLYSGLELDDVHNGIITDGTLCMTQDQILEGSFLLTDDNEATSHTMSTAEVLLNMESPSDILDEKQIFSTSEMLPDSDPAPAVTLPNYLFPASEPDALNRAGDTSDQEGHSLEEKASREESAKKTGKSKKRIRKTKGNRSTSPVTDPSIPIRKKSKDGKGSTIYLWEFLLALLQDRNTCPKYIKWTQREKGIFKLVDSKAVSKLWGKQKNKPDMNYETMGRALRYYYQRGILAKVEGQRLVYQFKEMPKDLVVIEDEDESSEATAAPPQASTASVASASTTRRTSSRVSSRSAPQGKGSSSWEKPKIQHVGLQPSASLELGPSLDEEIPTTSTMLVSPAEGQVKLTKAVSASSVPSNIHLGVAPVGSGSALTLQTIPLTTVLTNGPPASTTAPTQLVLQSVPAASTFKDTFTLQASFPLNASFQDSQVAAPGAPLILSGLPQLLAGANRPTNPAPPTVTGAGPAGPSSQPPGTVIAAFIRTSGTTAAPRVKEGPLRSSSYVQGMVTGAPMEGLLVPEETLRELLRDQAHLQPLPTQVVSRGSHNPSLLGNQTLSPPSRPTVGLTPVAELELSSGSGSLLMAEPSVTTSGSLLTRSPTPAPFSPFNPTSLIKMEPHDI
# How it was run: as §1
# ELK4 = biological target: T9, ELK4 (Homo sapiens, UniProt P28324-2 1-405); conditions: protein: recombinant; tags: N-terminal GST; dsDNA, one strand shown
# T9 sequence: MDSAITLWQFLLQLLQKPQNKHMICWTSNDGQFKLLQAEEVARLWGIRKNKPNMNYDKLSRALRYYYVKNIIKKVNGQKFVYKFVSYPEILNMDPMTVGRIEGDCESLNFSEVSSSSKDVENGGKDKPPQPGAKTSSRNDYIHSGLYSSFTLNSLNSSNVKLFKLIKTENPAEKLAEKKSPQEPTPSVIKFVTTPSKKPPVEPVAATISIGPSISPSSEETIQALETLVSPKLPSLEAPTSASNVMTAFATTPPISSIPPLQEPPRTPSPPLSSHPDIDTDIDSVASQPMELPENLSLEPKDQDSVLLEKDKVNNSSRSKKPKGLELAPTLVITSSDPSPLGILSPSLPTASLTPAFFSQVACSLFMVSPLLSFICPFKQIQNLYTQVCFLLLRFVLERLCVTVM
# How it was run: as §1
# ETV2 = biological target: T10, ETV2 (Homo sapiens, UniProt O00321 1-342); conditions: protein: recombinant; tags: N-terminal GST; dsDNA, one strand shown
# T10 sequence: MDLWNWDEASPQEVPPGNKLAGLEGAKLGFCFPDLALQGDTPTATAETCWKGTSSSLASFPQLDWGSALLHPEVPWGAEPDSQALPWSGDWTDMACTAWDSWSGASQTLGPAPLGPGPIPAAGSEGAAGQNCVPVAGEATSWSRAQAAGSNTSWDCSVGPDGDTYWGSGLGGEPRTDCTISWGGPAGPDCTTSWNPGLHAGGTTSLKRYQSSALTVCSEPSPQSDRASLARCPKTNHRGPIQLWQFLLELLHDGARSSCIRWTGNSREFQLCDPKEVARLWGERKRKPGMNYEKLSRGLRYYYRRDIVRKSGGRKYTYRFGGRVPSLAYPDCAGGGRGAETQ
# How it was run: as §1
# ELF3 = biological target: T11, ELF3 (Homo sapiens, UniProt P78545 1-371); conditions: protein: recombinant; tags: N-terminal GST; dsDNA, one strand shown
# T11 sequence: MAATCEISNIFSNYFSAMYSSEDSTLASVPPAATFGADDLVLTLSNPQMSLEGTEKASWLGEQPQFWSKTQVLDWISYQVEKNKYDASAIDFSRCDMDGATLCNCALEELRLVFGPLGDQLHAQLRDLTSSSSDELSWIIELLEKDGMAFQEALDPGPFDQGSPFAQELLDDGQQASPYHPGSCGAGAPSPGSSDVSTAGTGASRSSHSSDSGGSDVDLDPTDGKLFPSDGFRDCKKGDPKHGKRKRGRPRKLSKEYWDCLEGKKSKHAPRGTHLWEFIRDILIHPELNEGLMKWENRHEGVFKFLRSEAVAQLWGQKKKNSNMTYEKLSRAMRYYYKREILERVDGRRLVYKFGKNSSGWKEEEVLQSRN
# How it was run: as §1
# ETV1 = ETV1 (Homo sapiens, UniProt P50549 1-477); conditions: protein: recombinant; tags: N-terminal GST; dsDNA, one strand shown
# Chain of ETV1 (P50549 whole entry): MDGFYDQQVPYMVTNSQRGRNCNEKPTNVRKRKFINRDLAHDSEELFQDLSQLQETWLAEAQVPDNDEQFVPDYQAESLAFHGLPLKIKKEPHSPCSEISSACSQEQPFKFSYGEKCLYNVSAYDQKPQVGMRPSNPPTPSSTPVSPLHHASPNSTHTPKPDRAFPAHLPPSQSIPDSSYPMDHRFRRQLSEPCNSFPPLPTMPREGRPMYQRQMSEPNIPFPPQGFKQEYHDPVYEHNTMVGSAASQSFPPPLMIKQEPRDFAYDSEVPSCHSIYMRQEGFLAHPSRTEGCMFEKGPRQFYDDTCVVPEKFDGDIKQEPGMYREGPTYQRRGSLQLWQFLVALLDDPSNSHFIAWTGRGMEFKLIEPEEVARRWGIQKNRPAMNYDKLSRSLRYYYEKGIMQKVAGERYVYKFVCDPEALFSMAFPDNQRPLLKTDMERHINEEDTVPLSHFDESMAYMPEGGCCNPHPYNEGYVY
# How it was run: as §1
sequence,measurement,setting,value
GAACAC,binding signal,FLI1,"1.25 fold enrichment (6-mer frequency, TF over GST control)"
same,binding signal,ELK1,"1.19 fold enrichment (6-mer frequency, TF over GST control)"
same,binding signal,GABPA,"1.13 fold enrichment (6-mer frequency, TF over GST control)"
same,binding signal,ERG,"1.17 fold enrichment (6-mer frequency, TF over GST control)"
same,binding signal,ELF1,"1.19 fold enrichment (6-mer frequency, TF over GST control)"
same,binding signal,EHF,"1.12 fold enrichment (6-mer frequency, TF over GST control)"
same,binding signal,SPI1,"1.16 fold enrichment (6-mer frequency, TF over GST control)"
same,binding signal,SPIB,"1.2 fold enrichment (6-mer frequency, TF over GST control)"
same,binding signal,ELK3,"1.08 fold enrichment (6-mer frequency, TF over GST control)"
same,binding signal,FEV,"1.08 fold enrichment (6-mer frequency, TF over GST control)"
same,binding signal,ETV5,"1.08 fold enrichment (6-mer frequency, TF over GST control)"
same,binding signal,HSF1,"1.21 fold enrichment (6-mer frequency, TF over GST control)"
same,binding signal,SPIC,"1.18 fold enrichment (6-mer frequency, TF over GST control)"
same,binding signal,ELF4,"1.13 fold enrichment (6-mer frequency, TF over GST control)"
same,binding signal,ELK4,"1.17 fold enrichment (6-mer frequency, TF over GST control)"
same,binding signal,ETV2,"1.33 fold enrichment (6-mer frequency, TF over GST control)"
same,binding signal,ELF3,"1.13 fold enrichment (6-mer frequency, TF over GST control)"
same,binding signal,ETV1,"1.18 fold enrichment (6-mer frequency, TF over GST control)"
